Measured values as given in paper PMC4336329 (PLoS ONE, 2015).
Screen size: about 310,000 compounds; about 14,000 (4.5%) showed an effect of 50% or more. Effects have a minus sign here. Only a selection was taken, and strong results are over-represented in it overall.

These compounds were tested against human ether-à-go-go-related gene (hERG) potassium channel (human, UniProt Q12809) (assay: primary screen, population patch clamp on CHO cells stably expressing hERG; higher = less effect of the substance).
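Note: peak tail current of the secondary pulse compared with the same well before compound.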

human ether-à-go-go-related gene (hERG) potassium channel, sequence (Q12809 whole entry, looked up): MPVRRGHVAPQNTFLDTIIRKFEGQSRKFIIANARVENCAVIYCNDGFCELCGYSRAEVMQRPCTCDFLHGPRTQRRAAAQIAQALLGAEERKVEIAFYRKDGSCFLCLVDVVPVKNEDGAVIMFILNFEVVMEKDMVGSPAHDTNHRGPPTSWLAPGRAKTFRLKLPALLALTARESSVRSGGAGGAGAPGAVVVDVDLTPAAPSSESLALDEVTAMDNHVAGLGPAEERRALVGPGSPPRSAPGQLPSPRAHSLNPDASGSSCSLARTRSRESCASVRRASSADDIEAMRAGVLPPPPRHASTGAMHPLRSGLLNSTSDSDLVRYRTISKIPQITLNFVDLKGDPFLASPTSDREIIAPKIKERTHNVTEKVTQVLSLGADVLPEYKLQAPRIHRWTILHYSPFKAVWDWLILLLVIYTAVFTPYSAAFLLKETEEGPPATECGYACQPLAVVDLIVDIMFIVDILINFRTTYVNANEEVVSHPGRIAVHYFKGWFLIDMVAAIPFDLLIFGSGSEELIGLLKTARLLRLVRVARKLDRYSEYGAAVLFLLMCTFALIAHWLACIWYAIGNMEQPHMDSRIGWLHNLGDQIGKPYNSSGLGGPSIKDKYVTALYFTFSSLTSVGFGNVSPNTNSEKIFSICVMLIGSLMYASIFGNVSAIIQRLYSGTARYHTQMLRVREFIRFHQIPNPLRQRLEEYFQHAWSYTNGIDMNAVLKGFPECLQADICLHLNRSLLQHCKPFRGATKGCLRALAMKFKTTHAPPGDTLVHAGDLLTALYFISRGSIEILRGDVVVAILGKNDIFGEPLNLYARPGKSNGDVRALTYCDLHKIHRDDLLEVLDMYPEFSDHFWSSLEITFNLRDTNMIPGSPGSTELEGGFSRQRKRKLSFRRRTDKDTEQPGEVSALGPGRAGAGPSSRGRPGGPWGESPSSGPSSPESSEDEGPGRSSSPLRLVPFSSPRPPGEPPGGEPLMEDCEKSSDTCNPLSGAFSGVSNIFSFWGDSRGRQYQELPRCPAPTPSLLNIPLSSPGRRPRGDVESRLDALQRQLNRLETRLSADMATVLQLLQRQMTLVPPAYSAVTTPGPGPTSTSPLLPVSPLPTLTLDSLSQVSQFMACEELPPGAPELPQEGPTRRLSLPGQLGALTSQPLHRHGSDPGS

| Compound | hERG current change (%, negative = inhibition) at 10uM |
| --- | --- |
| CCOC(=O)C1CCN(C(=O)COC(=O)C2CCN(S(=O)(=O)c3ccc(C)c(C)c3)CC2)CC1 | -3.24% |
| O=S(=O)(NNC(=S)NCC1CCCO1)c1cc(Cl)ccc1Cl (centres unmarked) | 9.42% |
| CCC1CCCN1Cn1cnc2c([nH]c3ccc(Cl)cc32)c1=O (centres unmarked) | -71.5% |
| CSCC(C)N1CCC(CCC(=O)NC2CC2)CC1 (centres unmarked) | -18.1% |
| CCOC(=O)N1CCN(Cc2cccs2)CC1 | 24.3% |
| CCCCn1c(NC(=O)C2CCCCC2)nc2ccccc21 | 4.63% |
| COc1ccc(CCN2CC(C(=O)O)CC2=O)cc1OC (centres unmarked) | 0.984% |
| Cn1cc(CN2CCC(n3nccc3NC(=O)CCOc3ccccc3)CC2)cn1 | 17.1% |
| C/C(=N\NC(=O)c1nc2ccccn2c1C)c1ccc2c(c1)OCO2 | -18.5% |
| CS(=O)(=O)c1ccc(-c2cc(Br)sc2-c2ccc(F)cc2)cc1 | 16.4% |
| O=C(NCCN1CCOCC1)c1ccc(Cl)c(S(=O)(=O)N2CCCCC2)c1 | -58.3% |
| CCCNC(=O)OCc1cccnc1Sc1ccc(C)cc1 | -30% |
| COc1ccc2c(c1)C(=O)N(Cc1ccccc1)C(=O)C2(C)C | 6.19% |
| O=C(CN1CCCCC1)Nc1ccccc1NC(=O)CN1CCCCC1 | 3.83% |
| COc1cccc(C(=O)Nc2cccc(-c3nnc(-c4ccco4)o3)c2)c1 | -51.4% |
| Cc1cc(NC(=O)/C=C/c2ccccc2)c(C(C)C)cc1O | 10.7% |
| O=C(Cn1cnc2c(nnn2Cc2ccccc2F)c1=O)NCC1CCCO1 (centres unmarked) | -3.88% |
| O=C(NC1CCc2ccccc21)c1cc(COc2ccc(F)cc2F)on1 (centres unmarked) | 16.5% |
| Cc1ccccc1C(OCC(O)CN1CCCCC1CCO)c1ccccc1 (centres unmarked) | -61.6% |
| COc1ccc(NC(=O)c2ccccc2[N+](=O)[O-])cc1 | 9.48% |
| CC(=O)c1cc(CN2CCN(C3CCCCC3)C(CCO)C2)cs1 (centres unmarked) | -17.2% |
| COc1ccc(-n2cc(CNCCCn3ccnc3)c(-c3cccc(F)c3)n2)cc1 | -75.2% |
| CCOC(=O)c1cnc2c(cnn2C)c1NCCCN(C)C | -51.7% |
| CC(C)c1ccc(OCC(O)CN2CCCC2)cc1.Cl (centres unmarked) | -11.1% |
| CCCCN(C)CCCNC(=O)c1cn(C)c2ccc(S(=O)(=O)N(C)C3CCCCC3)cc2c1=O | -75% |
| CCn1c(=O)n(CC(=O)NCc2ccccc2OC)c(=O)c2ccccc21 | 8.2% |
| COC(=O)c1ccccc1NC(=O)CSc1nnc(-c2cccc(NC(C)=O)c2)n1C | -3.68% |

| Compound | hERG current change (%, negative = inhibition) at 10uM |
| --- | --- |
| Cc1nn(-c2cc(N3CCOCC3)ccc2N)c(=O)c2ccccc12 | 0.574% |
| CS(=O)(=O)c1ccc(Cl)c(NC(=O)c2cccc(-n3cnnn3)c2)c1 | -65.6% |
| COc1ccc(CCn2c(-c3ccc(OC)cc3)nc3c(c(=O)c4ccccc4n3C)c2=O)cc1 | 11.4% |
| CCCCCCSc1nsc(N)n1 | -10.8% |
| CCc1ccc(S(=O)(=O)Nc2cc3c(cc2N2CCCCC2)n(C)c(=O)c(=O)n3C)cc1 | -85.6% |
| CSc1nc2ccc(NC(=O)C3CCCO3)cc2s1 (centres unmarked) | -0.62% |
| O=C(Cc1ccccc1)NC(NC(=O)Cc1ccccc1)c1cccc([N+](=O)[O-])c1 | 4.27% |
| CC(Cc1cccs1)NC(=O)Nc1ccc(Cl)cc1 (centres unmarked) | 1.12% |
| COc1ccc(OC)c(NC(=O)c2ccc(Cl)cc2)c1 | -5.32% |
| Cc1ccc(C(=O)N/C(=C/c2cccnc2)C(=O)O)cc1 | 8.41% |
| CC(OC(=O)c1ccc(NS(=O)(=O)c2cccs2)cc1)C(=O)N(C)C1CCCCC1 (centres unmarked) | -0.558% |
| COc1cc(NC(=S)NCCSc2ccc(C)cc2)cc(OC)c1 | -1.01% |
| COC(=O)c1ccccc1S(=O)(=O)N1CCC(C(=O)OCc2cccc(OC)c2OC)CC1 | -13.5% |
| CC(C)[C@H](NC(=O)c1cc2cc(Cl)ccc2n1C)C(=O)N[C@@H](C(=O)O)c1ccccc1 | 15.9% |
| Cc1ccccc1S(=O)(=O)N1CC(C(=O)O)=CC[C@H]1c1ccc(Cl)cc1 | 15.8% |
| O=C(COc1ccc(/C=C\[N+](=O)[O-])cc1)N1CCOCC1 | -17.7% |
| CCS(=O)(=O)Nc1cccc(-c2ccc3nnc(-c4cccnc4)n3n2)c1 | -4.03% |
| COc1ccc(S(=O)(=O)N2CCN(c3nc(C)cc(C)n3)CC2)cc1 | 2.96% |
| O=[N+]([O-])c1cc([N+](=O)[O-])c(N2CCCCCC2)cc1NCCO | -13.4% |
| CN(CCO)S(=O)(=O)c1ccc2c(c1)C(=NN)c1cc(S(=O)(=O)N(C)CCO)ccc1-2 | 9.76% |
| O=C(c1ccc2c(c1)OCCO2)C1CCN(C(=O)c2ccc(F)c(F)c2)CC1 | -15.7% |
| CS(=O)(=O)N1CCN(C(=O)Cc2ccc([N+](=O)[O-])cc2)CC1 | 0.692% |
| Cc1nn(CCC#N)c2c1P(=S)(N1CCCC1)OC(c1ccc(F)cc1)=N2 (centres unmarked) | -7.21% |
| O=C1c2ccc(Oc3ccc([N+](=O)[O-])cc3)cc2C(=O)N1CCCO | -60.8% |
| O=C(NCc1ccccn1)c1ccc(Cl)c(S(=O)(=O)N2CCCCC2)c1 | -10.1% |
| O=C(NCCC(=O)N1CCN(c2cccc(Cl)c2)CC1)c1ccc(Br)cc1 | -55% |
| CCOC(=O)N1CCN(C(=O)c2ccc3c(=O)n(Cc4ccc(Cl)cc4)c(=S)[nH]c3c2)CC1 | 4.36% |

| Compound | hERG current change (%, negative = inhibition) at 10uM |
| --- | --- |
| COc1ccc(N(C(=O)c2snc(C(N)=O)c2N)C(C(=O)NC2CCCC2)c2cccs2)cc1OC (centres unmarked) | -1.74% |
| O=C(Cn1nc(-c2ccccc2)ccc1=O)N1CCCCC1 | -61.6% |
| O=[N+]([O-])c1ccc(CN2CCN(c3ccccc3)CC2)o1 | 9.7% |
| O=C(Cn1cnc([N+](=O)[O-])n1)N/N=C/c1ccccc1O | 14.4% |
| CC1(C)CC(=O)C=C(Nc2ccc(OCC(F)(F)C(F)F)cc2)C1 | -65.7% |
| Cc1nccn1-c1ccc(C(F)(F)F)cc1[N+](=O)[O-] | 11.2% |
| O=c1cc(O)c2c(=O)n(-c3ccccc3)c3c(c2o1)CCCCC3 | -0.822% |
| COc1ccc(N(C(=O)CNC(=O)c2ccco2)C(C(=O)NC2CCCCC2)c2ccco2)cc1 (centres unmarked) | 8.58% |
| Cc1ccc2cc(C#N)c(NCCNC(=S)NCCCN(C)C)nc2c1C | -0.554% |
| O=C(CCc1ccccc1)N1CCN(c2ccc(Cl)cc2)CC1 | -35.1% |
| Cc1cccc(C)c1NC(=O)C1(C)c2cccc[n+]2CC(=O)N1Cc1cccs1.[I-] (centres unmarked) | 6.18% |
| CCCCn1c(=O)[nH]c(=O)c2c1nc(-c1ccc(-c3ccccc3)cc1)n2C | 20.2% |
| Cc1cc(C(=O)NNC(=S)Nc2cccc(C(F)(F)F)c2)nn1C | 30.1% |
| CCOc1ccccc1Nc1nc(N)nc(CN2CCCCC2C)n1 (centres unmarked) | -50% |
| O=[N+]([O-])c1ccc(NCCCNS(=O)(=O)c2ccccc2)cc1 | -64.7% |
| O=C(CCC(=O)OCC(=O)c1ccccc1)Nc1cccc(Cl)c1 | 21.5% |
| O=C(/C=C/c1ccccc1[N+](=O)[O-])NCC1CCCO1 (centres unmarked) | -3.47% |
| CCNC(=S)Nc1ccc(Cc2ccncc2)cc1 | -4.01% |
| CC(Nc1nc(N2CCOCC2)nc2ccccc12)c1ccccc1 (centres unmarked) | -73.8% |
| CC1CCN(C(=O)CCc2ccc(S(=O)(=O)NC(C)(C)C)cc2)CC1 | -5.31% |
| Cn1c(CO)c(-c2ccccc2)c2cc([N+](=O)[O-])ccc21 | 10.2% |
| CC(=O)NC1CC2CCCC(C1)N2CC(=O)N1CCCc2ccccc21 (centres unmarked) | -7.15% |
| Cl.O=C(c1ccc2c(c1)OCCO2)N1CCN(Cc2ccccc2)CC1 | 2.59% |
| O=C(NCc1ccccc1)C1C(=O)N(Cc2ccccc2)C(=O)C1C1(O)CCCC1 (centres unmarked) | 2.87% |
| Cc1cc(C)c(S(=O)(=O)NCc2cn3ccccc3n2)c(C)c1 | 4.96% |
| Cc1oc(-c2ccc(Cl)cc2)nc1CN1CCC(C(=O)NCC2CCCO2)CC1 (centres unmarked) | -70.1% |
